Laboratory results as given in PubChem BioAssay (NCI).
The panel holds about 83,000 compounds, 20% with a hit somewhere; the sample as a whole holds those more often.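 Testing used 96-well plates and a 48-hour single-concentration exposure. Example: -40 means 40% of the starting cells died.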 Activity calls are given as the source filed them. The calls were made as follows: active = growth percent below 10; inactive = the rest.

System: HL-60(TB) leukemia
Assay: NCI-60 one-dose screen, 48 h (100 = growth as untreated, 0 = no growth, -100 = all killed)
Settings: 10 µM unless noted

SMILES | growth
CC(C)(C)NCCC(O)c1cc(C(F)(F)F)nc2c(C(F)(F)F)cccc12 (centres undefined) | 73.5% (inactive)
N#Cc1ccccc1OCC(=O)Nc1nc2c(s1)COc1ccccc1-2 | 107% (inactive)
C[C@]12CC[C@@H]3c4ccc(OS(=O)(=O)O)cc4CC[C@H]3[C@@H]1CC[C@@H]2NS(=O)(=O)c1ccc(-c2ccccc2)cc1 | 43.9% (inactive)
COc1ccc(/C=N/NC(=O)Cn2c(-c3ccc(S(C)(=O)=O)cc3)nc3ccccc32)cc1 | 161% (inactive)
Nc1nc(NC(=O)Nc2ccc(C(=O)O)cc2)nn1-c1ccc(S(N)(=O)=O)cc1 | 102% (inactive)
C=CC(C)C(C)(C)O (centres undefined) | 97.7% (inactive)
O=c1oc2ccc(I)cc2c(=O)n1-c1ccc(Br)cc1F | -27.8% (active)
O=C1c2ccccc2C(=O)c2cc(Cn3c[n+](Cc4ccc5ccccc5c4)c4ccccc43)ccc21 | -49.2% (active)
CCc1ccccc1-n1c(N)c(C#N)c(-c2ccc(Cl)cc2)c(C#N)c1=O | 117% (inactive)
COc1cccc(NC(=O)OC(C)C)c1 | 72.7% (inactive)
COc1ccc(C(=O)C(CN(C)C)c2ccc(OC)cc2)cc1 (centres undefined) | 36% (inactive)
N#Cc1c2ccccc2c2n1-c1ccccc1OC(c1ccccc1)C2=O (centres undefined) | 43.4% (inactive)
C#CCn1c2c(c3ccccc31)C[C@]1(C)[C@H]3CC[C@@H]4[C@@H]5C(=CCC[C@H]5C(=C)C)CC[C@@]4(C)[C@]3(C)CC[C@H]1C2(C)C | 101% (inactive)
Nc1c(CNCc2nnn(Cc3ccccc3)c2N)nnn1Cc1ccccc1 | 103% (inactive)
